High-throughput results (PubChem)
This is a sample that favours compounds with a hit; in the whole collection about 2.4% have one here.
POLH inh = blocks human DNA polymerase eta activity. Q9Y253. Potency, µM (titrated, usually from 114 µM), without a hit: at the top dose activity change, negative = inhibition, hits mostly inhibitors. recombinant Pol eta, fluorescent DNA replication assay. actives 1.2% (n = 390,000); further: on the % scale 0 is the no-effect control and ±100 the full control effect
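Pol eta (10 nM) was preincubated with compounds for 15 min at room temperature, after which fluorescent replication substrate (50 nM final) was added to start the reaction. Fluorescence was read kinetically at 0 and 10 min.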
WRN inhibitor = inhibitors of human WRN helicase | Q14191 | WRN helicase unwinding, fluorescent forked duplex, kinetic | Potency, µM (top dose mostly 114 µM), for the others: top-dose activity change, negative = inhibition, usual class: inhibitors | actives 0.46% (n = 360,000) | AID 651768; further: on the % scale 0 is the no-effect control and ±100 the full control effect; nearly all actives have a fitted effect of over 55% in size
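Fluorescence dequenching readout, ex 525 nm/em 598 nm, kinetic mode: forked duplex DNA (100 nM final) with adjacent fluorophore and quencher unwound by WRN (20 nM final) with 2 mM ATP. Compound preincubation 15 min, room temperature.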
Pol iota inh = DNA polymerase iota (human) inhibition; Q9UNA4; Pol iota fluorescent replication assay, 10 min; Potency, µM (series often up to 115 µM), for the others: top-dose activity, negative = inhibition, usual class: inhibitors; actives 1% (n = 390,000); AID 588590
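Fluorescent replication assay read twice, at 0 min and 10 min after adding 50 nM (final) substrate. Enzyme (10 nM) and compounds were first incubated 15 min at room temperature; enzyme-free buffer wells were negative controls.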
Pol kappa inh = inhibitors of human DNA polymerase kappa. Q9UBT6. purified Pol kappa, fluorescent DNA synthesis assay, 10 min. Potency, µM (doses to about 107 µM), for inactives: top-dose activity, negative = inhibition, hits mostly inhibitors. actives 0.53% (n = 400,000); further: on the % scale 0 is the no-effect control and ±100 the full control effect
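Kinetic fluorescence screen: compound preincubated 15 min RT with 10 nM enzyme; 50 nM substrate (final) initiates; reads at 0/10 min.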
POLB inh = inhibitors of human DNA polymerase beta. Pol beta primer extension/strand displacement, fluorescence kinetic. Potency, µM (titrated, usually from 114 µM), without a hit: at the top dose activity change, negative = inhibition, most hits filed as inhibitors. actives 1.3% (n = 340,000); further: on the % scale 0 is the no-effect control and ±100 the full control effect
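Homogeneous kinetic assay of primer extension and strand displacement by 10 nM Pol beta, preincubated 15 min at room temperature with compound before 50 nM substrate (final) was added. Read at 0 and 10 min; four-parameter Hill fit.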
FEN1 inh = inhibitors of human flap endonuclease 1; Recombinant FEN1 flap cleavage, fluorescence, 15 min; actives 0.35% (n = 390,000); Potency, µM (top dose mostly 114 µM), for inactives: top-dose activity change, negative = inhibition, usual class: inhibitors; further: on the % scale 0 is the no-effect control and ±100 the full control effect; nearly all actives have a fitted effect of over 65% in size
Target sequence (P39748 whole entry, looked up): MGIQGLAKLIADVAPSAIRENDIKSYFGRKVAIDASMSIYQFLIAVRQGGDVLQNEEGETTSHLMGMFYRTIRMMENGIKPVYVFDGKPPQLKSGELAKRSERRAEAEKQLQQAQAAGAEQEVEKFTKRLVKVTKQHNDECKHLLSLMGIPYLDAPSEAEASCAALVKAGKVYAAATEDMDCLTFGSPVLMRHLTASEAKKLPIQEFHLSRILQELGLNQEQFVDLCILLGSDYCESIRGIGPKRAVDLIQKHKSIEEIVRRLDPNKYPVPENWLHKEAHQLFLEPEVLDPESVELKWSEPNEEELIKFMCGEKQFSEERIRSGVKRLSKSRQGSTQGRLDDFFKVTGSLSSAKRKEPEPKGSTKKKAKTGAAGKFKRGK
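Recombinant FEN1 (10 nM) was preincubated with pin-transferred compounds for 15 min at room temperature, then flap DNA substrate (50 nM final) was added. Plates were read at 0 and 15 min, and normalized concentration–response data were fitted to a four-parameter Hill equation.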
* hit, by the source's call; ? = inconclusive; nt = no result given; ! = a repeat was not active; [ ] = dose if it differs, or a comment. The call rests on the fitted dose curve; in most records, active means well fitted curve in the direction sought with a large enough effect; inconclusive means small, poorly fitted or top-dose-only effect, or another doubt; inactive means no such curve, though single readings can be large; an effect the other way counts as inactive or inconclusive. Potency means the concentration at half of the fitted maximal effect.

SMILES	POLH inh	WRN inhibitor	Pol iota inh	Pol kappa inh	POLB inh	FEN1 inh
CN(CC(=O)Nc1cccc(F)c1)S(=O)(=O)c1ccc2c(c1)n(C)c(=O)c(=O)n2C	4.2%	nt	4.9%	-5.4%	5.7%	-2.5%
O=C(c1ccc2c(c1)N(Cc1cccc(F)c1)C(=O)c1ccccc1S2)N1CCOCC1	?	nt	?	-16.4%[60.1 µM]	50.1µM*	8.8%
COc1ccc(-c2nc(CSCC(=O)N3CCN(c4ccc(F)cc4)CC3)c(C)o2)cc1	-6.9%	nt	0.3%	-7.5%	-21.0%	-8.4%
Clc1cc(Cl)c(OCC#CI)cc1Cl	nt	nt	nt	1.1%[19.4 µM]	nt	nt
COc1cccc2c1C(=O)c1c(O)c3c(c(O)c1C2=O)C[C@](O)(C(=O)CO)C[C@H]3O[C@@H]1C[C@H](N)[C@H](O)[C@H](C)O1	nt	nt	nt	1.5µM*	nt	nt
CCOC(=O)c1nn(-c2ccc(OCC)cc2)c(C)c1C(C)=O	89.1µM*	-5.0%[11.6 µM]	27.1%	-4.2%	14.3%	4.7%
c1ccc(Cn2c(SCc3nc4ccccc4s3)nnc2-c2ccco2)cc1	14.1µM*	35.5µM*	22.4µM*	?	50.1µM*	?
Cc1cc(C(F)(F)F)n2[nH]c(=O)c(N=Nc3ccccc3)c2n1	12.3%	0.1%[11.6 µM]	39.8µM*	?	-19.9%	-0.4%
O=C(/C=C/c1ccccc1)Nc1cccc(S(=O)(=O)Nc2ccccc2F)c1	-9.4%	39.8µM*	-6.3%	-19.4%	-27.1%	-17.8%
CC1=NN(c2ccccc2)C(=O)/C1=C\C=C1/N(C)c2ccccc2C1(C)C	-10.6%	9.7%	-18.9%	-8.9%	15.9%	?
Cc1cc(Cl)ccc1OCC(=O)N(Cc1sccc1C)C1CCS(=O)(=O)C1 (configuration not stated)	nt	nt	-5.3%	15.3%	30.9%	-12.0%
Cc1ccc(NC(=O)CN(C)C(=O)Cn2ncc(Cl)c(Cl)c2=O)cc1	?	?	44.7µM*	-16.1%	?	-5.7%
Cc1ccc(CCNC(=O)c2ccc(Cn3c(=O)c4cccn4c4cccnc43)cc2)cc1	?	nt	79.4µM*	-16.9%	?	14.5%
Cc1c(C=O)ccc(N(C)C)c1C	nt	nt	23.3%	-2.5%	nt	-0.1%
CC(C)Cn1c(N)c(C(=O)COC(=O)c2ccc(O)cc2)c(=O)n(C)c1=O	-23.2%	5.3%	15.6%	3.8%	1.4%	6.8%
O=C(c1ccco1)N(c1ccccn1)c1ccccn1	-8.8%	-10.2%	-0.2%	1.9%	25.9%	1.0%
CC(=O)NC1=NC(=O)/C(=C/c2cn(C(C)=O)nc2-c2ccccc2)S1	?	-14.5%[11.6 µM]	22.4µM*	-21.1%	-12.6%	?
O=C(COC(=O)c1ccc(Br)o1)Nc1ncc(Cl)cc1Cl	?	-26.9%	?	-42.2%	?	-7.8%
O=C1CSc2nc3ccccc3n21	-3.7%	-11.4%	2.8%	-16.0%	-0.4%	-1.4%
CCCN(C(=O)Cc1c(C(=O)O)[nH]c2ccc(Cl)cc12)c1ccc(OCC)cc1	-4.9%	nt	-28.4%	-6.7%	50.1µM*	11.3%
CCC(Oc1ccccc1)C(=O)Nc1cc(-c2ccccc2OC)nn1-c1ccccc1 (configuration not stated)	-6.9%	nt	-22.8%	-10.1%[60.1 µM]	2.5%	4.6%
CCOc1ccc(C(=O)Nc2cccc(-c3nc4cc(Cl)cc(Cl)c4o3)c2)cc1	-17.0%	nt	12.8%	11.9%	-1.3%	5.4%
O=C(c1cccc(S(=O)(=O)N2CCN(c3ccccc3)CC2)c1)N1CCCCCCC1	-18.6%	-3.7%	20.3%	-4.7%	nt	-0.5%
Cc1ccccc1C1CC(=O)Oc2cc(C)c(Br)c(C)c21 (configuration not stated)	nt	nt	nt	-13.3%	nt	nt
O=C(O)c1ccccc1N=Nc1c(O)[nH]c2ccc([N+](=O)[O-])cc12	22.4µM*	?	?	-42.5%	50.1µM*	?
SMILES	POLH inh	WRN inhibitor	Pol iota inh	Pol kappa inh	POLB inh	FEN1 inh
CO/N=C(\C(=O)N[C@@H]1C(=O)N2C(C(=O)O)=C(CSc3nc(=O)c(O)nn3C)CSC12)c1csc(N)n1 (some centres not stated)	11.2µM*	nt	25.1µM*	?	14.1µM*	nt
CC(C)C[C@H](NC(=O)C1CC(=O)N(c2ccc3c(c2)OCO3)C1)C(=O)NC1CCCC1 (some centres not stated)	89.1µM*	-9.4%[11.6 µM]	16.2%	11.3%	14.4%	-2.7%
COc1ccccc1NC(=O)c1cnn(-c2ccccc2)c1-n1cccc1	-8.0%	nt	20.1%	-15.9%	-0.5%	2.7%
COc1ccc(NC(=O)C2CCCN(S(=O)(=O)c3ccc4c(c3)CCCN4C(C)=O)C2)cc1 (configuration not stated)	19.3%	-3.0%	79.4µM*!	-16.5%	4.2%	14.5%
O=C(Cc1cccs1)Nc1nnc(SCC(=O)NC2CCCCC2)s1	?	-17.5%	?	-30.9%	?	1.5%
O=C(O)COc1cccc(NC(=O)c2ccccc2)c1	79.4µM*	-2.7%[57.1 µM]	?	-3.4%	2.3%	-0.5%
O=C(O)CN1C(=O)/C(=C\c2cc(Br)ccc2OCc2ccccc2Cl)SC1=S	39.8µM*	56.2µM*	?	-34.6%	31.6µM*	?
COc1ccc(OC)c(C2/C(=C(/O)c3ccccc3)C(=O)C(=O)N2Cc2ccco2)c1 (configuration not stated)	-11.6%	-0.9%[57.1 µM]	60.6%	-2.7%	20.1%	44.7µM*
Cc1cccn2c(=O)c3cc(S(=O)(=O)c4ccc(F)cc4)c(=N)n(Cc4ccco4)c3nc12	-8.5%	-3.8%[57.1 µM]	11.2µM*	?	?	2.8%
C=C(CC[C@]12OC(C(=O)O)C(O)(C(=O)O)C(C(=O)O)(O1)C(OC(=O)/C=C/[C@@H](C)C[C@@H](C)CC)C2O)[C@@H](OC(C)=O)[C@H](C)Cc1ccccc1 (some centres not stated)	nt	nt	?	79.4µM*	nt	-1.4%
COc1ccc(-c2c[n+]3c4n2CCCCC4=C(c2ccc(Br)cc2)C3)cc1	1.4%	-14.5%	?	-2.2%	25.1µM*	0.5%
COc1ccc(NC(=O)Nc2ccc(OCc3ccccc3)cc2)cn1	-5.2%	0.4%	34.8%	11.6%	-1.3%	-5.3%
CC(C)c1ccc(/C=C2\SC(=O)N(CC(=O)NC3CCS(=O)(=O)C3)C2=O)cc1 (configuration not stated)	50.1µM*	-2.8%[11.6 µM]	15.8µM*	-16.4%	?	-8.3%
COc1ccccc1CCNC(=O)c1ccc2nc[nH]c2c1	?	-6.4%	0.8%	-10.5%	44.7µM*	-7.6%
CC/C(C)=N/Nc1nc(-c2cc3cccc(OC)c3oc2=O)cs1	50.1µM*	?	50.1µM*	?	-14.9%	-15.2%
CCc1ccc(OCC(=O)NNC(=S)NC(=O)C2CC2)c(Br)c1	-9.7%	-8.1%	36.1%	-11.4%	16.8%	-10.2%
O=C(CCC(=O)N1CCN(c2ccccn2)CC1)c1cccs1	-18.8%	-22.7%	4.2%	-6.8%	nt	-0.1%
Nc1cc2nc3ccccc3oc-2cc1=O	?	-0.7%[11.6 µM]	20µM*	44.7µM*	25.1µM*	?
